Assay [1] deals with Oxysterols receptor LXR-alpha (Homo sapiens) (UniProt Q13133). In words: ATG_LXRa_TRANS: Attagene TRANS-FACTORIAL HepG2 Assay for human Liver X Receptor alpha (LXRa) (AID 2282980; active = hit-call score of the fitted dose curve at least 0.9, where 1 is the maximum). The conditions noted are these: HepG2 Attagene TRANS reporter, LXRa transactivation. The procedure, abridged: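 HepG2 cells transiently transfected with GAL4-UAS reporter units for chimeric NR-Gal4 proteins, exposed to chemicals for 24 h. Reporter mRNA quantified by RT-PCR and capillary electrophoresis; gain of signal fitted relative to DMSO.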
Sequence of Oxysterols receptor LXR-alpha (Homo sapiens) (Q13133 whole entry, looked up, the tested form may be a part): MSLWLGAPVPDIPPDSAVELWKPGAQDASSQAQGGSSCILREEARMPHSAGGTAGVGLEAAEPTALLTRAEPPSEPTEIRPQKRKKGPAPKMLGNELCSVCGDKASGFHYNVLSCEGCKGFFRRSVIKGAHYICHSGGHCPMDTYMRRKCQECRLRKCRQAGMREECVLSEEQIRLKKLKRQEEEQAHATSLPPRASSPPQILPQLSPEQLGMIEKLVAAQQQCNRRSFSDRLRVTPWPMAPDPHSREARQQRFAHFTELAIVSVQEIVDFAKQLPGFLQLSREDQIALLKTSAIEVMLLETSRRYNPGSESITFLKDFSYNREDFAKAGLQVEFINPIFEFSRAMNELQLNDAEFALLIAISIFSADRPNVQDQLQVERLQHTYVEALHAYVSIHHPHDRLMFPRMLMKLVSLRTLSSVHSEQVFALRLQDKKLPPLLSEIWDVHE

Assay [2] deals with Hepatocyte nuclear factor 4-alpha (Homo sapiens) (UniProt P41235). In words: ATG_HNF4a_TRANS: Attagene TRANS-FACTORIAL HepG2 Assay for human Hepatocyte Nuclear Factor 4 alpha (HNF4a) (AID 2282982; active = hit-call score of the fitted dose curve at least 0.9, where 1 is the maximum). The conditions noted are these: HepG2 HNF4a transactivation reporter, mRNA readout. The procedure, abridged: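 Transient MRTU transfection of HepG2, 24 h dosing. Readout: reporter mRNA via RT-PCR + capillary electrophoresis, fluorescence; activity fit upward relative to DMSO control.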
Sequence of Hepatocyte nuclear factor 4-alpha (Homo sapiens) (P41235 whole entry, looked up): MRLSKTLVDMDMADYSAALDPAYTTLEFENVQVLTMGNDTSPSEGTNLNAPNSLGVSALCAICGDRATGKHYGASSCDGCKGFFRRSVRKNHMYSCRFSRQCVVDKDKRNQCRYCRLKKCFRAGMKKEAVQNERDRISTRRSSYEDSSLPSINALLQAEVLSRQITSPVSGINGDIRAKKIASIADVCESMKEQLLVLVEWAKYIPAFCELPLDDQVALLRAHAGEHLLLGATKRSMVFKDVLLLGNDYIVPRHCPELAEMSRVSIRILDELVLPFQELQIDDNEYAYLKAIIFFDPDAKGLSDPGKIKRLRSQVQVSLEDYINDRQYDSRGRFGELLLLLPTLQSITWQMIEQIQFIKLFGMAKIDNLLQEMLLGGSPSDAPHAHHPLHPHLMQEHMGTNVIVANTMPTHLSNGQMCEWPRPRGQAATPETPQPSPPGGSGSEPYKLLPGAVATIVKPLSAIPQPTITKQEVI

Assay [3] can be described thus: ATG_M_06_TRANS: Attagene TRANS-FACTORIAL HepG2 Assay for M06 Transcription Factor (Internal Marker) (AID 2282983; active = hit-call score of the fitted dose curve at least 0.9, where 1 is the maximum;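 also: reporter transcript level by RT-PCR then capillary electrophoresis fluorescence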). To be noted: HepG2 Attagene TRANS M06 internal marker reporter. The procedure, abridged:
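mRNA levels of a reporter transcript, quantified as FAM fluorescence on capillary electrophoresis, served as readout. HepG2 cells expressing exogenous GAL4-chimera reporter constructs were exposed for 24 h. Gain of signal over DMSO was evaluated.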

Assay [4] in a line: ATG_M_32_TRANS: Attagene TRANS-FACTORIAL HepG2 Assay for M32 Transcription Factor (Internal Marker) (AID 2282984; active = hit-call score of the fitted dose curve at least 0.9, where 1 is the maximum;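 also: transcript level of a background control reporter unit measured by RT-PCR and capillary electrophoresis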). To be noted: HepG2 Attagene TRANS M32 internal marker reporter. In a few lines: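 Read-out: fluorescent reporter cDNA fragments resolved by capillary electrophoresis after RT-PCR of total RNA. Transfected HepG2 cells were exposed to chemical for 24 h. Activity scored in the positive direction relative to DMSO.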

Assay [5] has as its target Nuclear receptor subfamily 4 group A member 2 (Homo sapiens) (UniProt P43354). The assay is described as follows: ATG_NURR1_TRANS: Attagene TRANS-FACTORIAL HepG2 Assay for human Nuclear Receptor Related Protein 1 (NURR1) (AID 2282985; active = hit-call score of the fitted dose curve at least 0.9, where 1 is the maximum). To be noted: HepG2 Attagene TRANS reporter, mRNA readout. In a few lines: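 Read-out: reporter mRNA induction by RT-PCR plus capillary electrophoresis with fluorescence detection, after 24 h dosing of transfected HepG2 cells. Exogenous NR-Gal4 chimera activity drives GAL4-UAS reporter; activity fitted upward versus DMSO.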

Assay [6] has as its target Transcriptional activator Myb (Homo sapiens) (UniProt P10242). In words: ATG_Myb_CIS: Attagene CIS-FACTORIAL HepG2 Assay for human Myeloblastosis (Myb) Proto-Oncogene Transcription Factor (AID 2282986). The conditions noted are these: HepG2 Attagene CIS-FACTORIAL Myb reporter transcription; actives raise or lower the signal. In a few lines: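 Using HepG2 liver cells bearing transiently transfected cis-promoter reporter constructs, the assay measures induction or loss of reporter mRNA after 24 hours of dosing. Detection used fluorescently labeled RT-PCR products separated by capillary electrophoresis.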

In assay [7] the target is Nuclear respiratory factor 1 (Homo sapiens) (UniProt Q16656). In words: ATG_NRF1_CIS: Attagene CIS-FACTORIAL HepG2 Assay for human Nuclear Respiratory Factor 1 (NRF1) Orphan Gene (AID 2282987). The conditions noted are these: HepG2 NRF1 cis-element reporter, Attagene multiplex; actives raise or lower the signal. In a few lines: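 Reporter mRNA induction or loss in HepG2 cells after 24 h dosing; cis-regulated reporter constructs report endogenous transcription-factor activity. Quantified by RT-PCR/capillary electrophoresis fluorescence, DMSO-referenced.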
Sequence of Nuclear respiratory factor 1 (Homo sapiens) (Q16656 whole entry, looked up): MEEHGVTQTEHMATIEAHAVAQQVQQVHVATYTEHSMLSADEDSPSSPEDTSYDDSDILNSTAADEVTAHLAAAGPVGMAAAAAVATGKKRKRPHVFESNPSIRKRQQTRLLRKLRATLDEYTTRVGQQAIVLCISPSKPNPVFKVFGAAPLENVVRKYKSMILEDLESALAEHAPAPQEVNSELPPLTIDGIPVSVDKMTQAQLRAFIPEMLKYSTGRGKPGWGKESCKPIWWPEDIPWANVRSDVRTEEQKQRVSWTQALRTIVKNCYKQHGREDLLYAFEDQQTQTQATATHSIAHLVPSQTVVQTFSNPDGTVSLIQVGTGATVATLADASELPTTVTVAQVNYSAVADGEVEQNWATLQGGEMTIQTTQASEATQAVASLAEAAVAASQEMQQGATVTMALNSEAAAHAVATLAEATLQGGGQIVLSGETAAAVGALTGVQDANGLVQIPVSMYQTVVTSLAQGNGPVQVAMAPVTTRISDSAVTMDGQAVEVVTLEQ

Assay [8] in a line: ATG_NFI_CIS: Attagene CIS-FACTORIAL HepG2 Assay for human Nuclear Factor I (NFI) (AID 2282989). To be noted: HepG2 cis-regulatory reporter, NFI response element transcription; actives raise or lower the signal. In a few lines: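 HepG2 cells transiently transfected with cis-element-driven multiplexed reporter transcription units, dosed for 24 h. Reporter mRNA quantified by RT-PCR, fluorescent labelling, HpaI digestion and capillary electrophoresis; bidirectional fit versus DMSO baseline.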

Assay [9] addresses Myc proto-oncogene protein (Homo sapiens) (UniProt P01106). In words: ATG_Myc_CIS: Attagene CIS-FACTORIAL HepG2 Assay for human Myelocytomatosis (Myc) Proto-Oncogene Transcription Factor (AID 2282990). The conditions noted are these: HepG2, Attagene cis-reporter transcription factor activity; actives raise or lower the signal. The procedure, abridged:
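Transiently transfected HepG2 cells bearing cis-promoter reporter units for endogenous transcription factors; 24 h exposure. Reporter mRNA measured by RT-PCR, 6-FAM primer extension, HpaI cut and capillary electrophoresis; bidirectional fit relative to DMSO.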

Assay [10] can be described thus: ATG_NF_kB_CIS: Attagene CIS-FACTORIAL HepG2 Assay for human Nuclear Factor Kappa B (NF-kB) (AID 2282991). The conditions noted are these: HepG2 Attagene cis-factorial NF-kB reporter mRNA; actives raise or lower the signal. The procedure, abridged:
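DMSO served as negative control and baseline for bidirectional curve fitting. Transiently transfected HepG2 cells were dosed for 24 h, then reporter transcripts were measured by RT-PCR with capillary electrophoresis detection.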

Assay [11] can be described thus: ATG_NRF2_ARE_CIS: Attagene CIS-FACTORIAL HepG2 Assay for human Nuclear Factor Erythroid 2 Related Factor 2 (NFR2) response to Antioxidant Response Elements (ARE) (AID 2282992).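 As to AC50: reporter mRNA level measured by RT-PCR and capillary electrophoresis fluorescence.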 The conditions noted are these: HepG2 Attagene ARE/NRF2 reporter, transcription factor activity; actives raise or lower the signal. In a few lines:
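Fluorescence intensity of reporter-specific cDNA fragments, separated by capillary electrophoresis, reflects mRNA induction in transfected HepG2 cells at 24 h. Activity is fitted bidirectionally, DMSO serving as baseline.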

Assay [12] in a line: ATG_Oct_MLP_CIS: Attagene CIS-FACTORIAL HepG2 Assay for human Octamer-Binding Transcription Factor (Oct) (AID 2282993). To be noted: HepG2 Attagene cis-factorial Oct reporter, mRNA; actives raise or lower the signal. In a few lines: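 HepG2 cells transiently transfected with cis-promoter-driven multiplexed reporter transcription units, dosed for 24 h. Reporter mRNA quantified by RT-PCR, fluorescent labelling, HpaI digestion and capillary electrophoresis; bidirectional fits versus DMSO baseline.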

The target of assay [13] is Cellular tumor antigen p53 (Homo sapiens) (UniProt P04637). In words: ATG_p53_CIS: Attagene CIS-FACTORIAL HepG2 Assay for human p53 Transcription Factor (AID 2282994). To be noted: HepG2 p53 cis-element reporter, Attagene mRNA; actives raise or lower the signal. The procedure, abridged:
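Transiently transfected HepG2 (multiple cis reporter transcription units); exposure 24 h; reporter RNA via RT-PCR, 6-FAM extension, 2 h HpaI digest at 37 C, CE detection; DMSO baseline.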

Assay [14] can be described thus: BSK_3C_TissueFactor: BioMAP Diversity Plus: 3C Assay for Tissue Factor Biomarker Activity (AID 2282997). To be noted: BioMAP 3C HUVEC, tissue factor biomarker readout; actives raise or lower the signal. The procedure, abridged: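 Tissue Factor measured by ELISA, 24 h after treatment of primary HUVEC in the BioMAP 3C setting.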
Assay [15] in a line: BSK_3C_uPAR: BioMAP Diversity Plus: 3C Assay for Urokinase-type plasminogen activator receptor (uPAR) Biomarker Activity (AID 2282998). The conditions noted are these: BioMAP 3C HUVEC, uPAR biomarker ELISA; actives raise or lower the signal. The procedure, abridged:
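Human umbilical vein endothelial primary cells were exposed to test chemical for 24 h. Cell-surface uPAR was then quantified by ELISA, and responses were fitted bidirectionally against DMSO as negative control and baseline.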
For orientation: In an ELISA, binding on a coated surface is turned into a signal by an enzyme label.

Assay [16] in a line: BSK_3C_VCAM1: BioMAP Diversity Plus: 3C Assay for Vascular cell adhesion molecule 1 (VCAM1) Biomarker Activity (AID 2282999). The conditions noted are these: BioMAP 3C HUVEC, VCAM1 ELISA, cytokine-stimulated; actives raise or lower the signal. In a few lines: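 HUVEC primary cells, 24 h compound exposure; VCAM-1 by ELISA; gain/loss of signal fitted bidirectionally vs DMSO baseline.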

Assay [17] is described as follows: BSK_4H_Eotaxin3: BioMAP Diversity Plus: 4H Assay for Eotaxin 3 Biomarker Activity (AID 2283000).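 As to outcome: CCL26 protein level quantified by ELISA in parallel with SRB cytotoxicity check.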 The conditions noted are these: primary human endothelial cells (HUVEC); actives raise or lower the signal. In a few lines:
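Eotaxin-3 (CCL26) levels were measured by ELISA in HUVEC primary cultures 24 h post-dosing. Gain or loss of signal was fitted in both directions, with DMSO serving as baseline and negative control.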

The target of assay [18] is Bile acid receptor (Homo sapiens) (UniProt Q96RI1). In words: ATG_FXR_TRANS: Attagene TRANS-FACTORIAL HepG2 Assay for Farnesoid X Receptor (FXR) (AID 2282979; active = hit-call score of the fitted dose curve at least 0.9, where 1 is the maximum;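 also: hits raise reporter mRNA above DMSO so AC50 marks FXR activation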). To be noted: HepG2 Attagene TRANS FXR-GAL4 reporter transcription. In a few lines: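 HepG2 cells were transiently transfected with GAL4-UAS reporters driven by chimeric NR-Gal4 proteins and dosed for 24 h. Reporter mRNA was quantified by RT-PCR, fluorescent labelling, HpaI digestion and capillary electrophoresis, with gain of signal scored versus DMSO.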
Sequence of Bile acid receptor (Homo sapiens) (Q96RI1 whole entry, looked up, the tested form may be a part): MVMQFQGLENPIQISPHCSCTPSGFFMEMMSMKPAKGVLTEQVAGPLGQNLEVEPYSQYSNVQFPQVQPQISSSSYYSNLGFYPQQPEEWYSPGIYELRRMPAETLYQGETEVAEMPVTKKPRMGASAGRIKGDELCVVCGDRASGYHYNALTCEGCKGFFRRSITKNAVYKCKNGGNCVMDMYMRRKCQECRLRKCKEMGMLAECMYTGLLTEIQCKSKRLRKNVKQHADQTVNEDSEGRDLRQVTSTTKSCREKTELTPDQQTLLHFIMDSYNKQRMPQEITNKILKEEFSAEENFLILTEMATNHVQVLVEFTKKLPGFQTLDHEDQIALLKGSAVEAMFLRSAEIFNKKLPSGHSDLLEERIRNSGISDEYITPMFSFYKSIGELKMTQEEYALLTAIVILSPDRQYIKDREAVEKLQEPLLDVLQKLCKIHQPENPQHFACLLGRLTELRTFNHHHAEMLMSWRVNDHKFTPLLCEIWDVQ

In assay [19] the target is Oxysterols receptor LXR-beta (Homo sapiens) (UniProt P55055). The assay is described as follows: ATG_LXRb_TRANS: Attagene TRANS-FACTORIAL HepG2 Assay for human Liver X Receptor beta (LXRb) (AID 2282981; active = hit-call score of the fitted dose curve at least 0.9, where 1 is the maximum). To be noted: HepG2 Attagene TRANS GAL4-LXRb reporter, mRNA. The procedure, abridged: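 Readout: fluorescent reporter mRNA fragments resolved by capillary electrophoresis after RT-PCR. System: transiently transfected human HepG2, exogenous LXRb-Gal4 chimera driving GAL4-UAS reporter, 24 h dosing. Activity fitted upward against DMSO baseline.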
Sequence of Oxysterols receptor LXR-beta (Homo sapiens) (P55055 whole entry, looked up, the tested form may be a part): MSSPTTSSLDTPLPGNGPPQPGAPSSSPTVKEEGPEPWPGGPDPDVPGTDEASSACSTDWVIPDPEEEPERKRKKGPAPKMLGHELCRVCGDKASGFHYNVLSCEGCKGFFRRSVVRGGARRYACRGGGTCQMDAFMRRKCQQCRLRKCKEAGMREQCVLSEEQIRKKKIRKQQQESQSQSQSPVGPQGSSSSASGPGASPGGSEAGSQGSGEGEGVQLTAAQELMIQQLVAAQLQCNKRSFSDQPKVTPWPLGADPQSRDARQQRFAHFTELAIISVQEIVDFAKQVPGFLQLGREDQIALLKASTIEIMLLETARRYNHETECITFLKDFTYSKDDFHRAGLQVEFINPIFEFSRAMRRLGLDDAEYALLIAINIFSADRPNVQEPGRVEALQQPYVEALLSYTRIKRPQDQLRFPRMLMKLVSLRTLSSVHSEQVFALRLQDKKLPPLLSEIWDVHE

Each structure is given as a SMILES string. Records with an inconclusive call do not appear. The source made the active and inactive calls. The calls were made as follows, unless noted: active = hit-call score of the fitted dose curve at least 0.9, where 1 is the maximum; inactive = score below 0.9.

What is called AC50 is the midpoint of the concentration-response curve, whichever way the signal moves.

Sequence of Transcriptional activator Myb (Homo sapiens) (P10242 whole entry, looked up): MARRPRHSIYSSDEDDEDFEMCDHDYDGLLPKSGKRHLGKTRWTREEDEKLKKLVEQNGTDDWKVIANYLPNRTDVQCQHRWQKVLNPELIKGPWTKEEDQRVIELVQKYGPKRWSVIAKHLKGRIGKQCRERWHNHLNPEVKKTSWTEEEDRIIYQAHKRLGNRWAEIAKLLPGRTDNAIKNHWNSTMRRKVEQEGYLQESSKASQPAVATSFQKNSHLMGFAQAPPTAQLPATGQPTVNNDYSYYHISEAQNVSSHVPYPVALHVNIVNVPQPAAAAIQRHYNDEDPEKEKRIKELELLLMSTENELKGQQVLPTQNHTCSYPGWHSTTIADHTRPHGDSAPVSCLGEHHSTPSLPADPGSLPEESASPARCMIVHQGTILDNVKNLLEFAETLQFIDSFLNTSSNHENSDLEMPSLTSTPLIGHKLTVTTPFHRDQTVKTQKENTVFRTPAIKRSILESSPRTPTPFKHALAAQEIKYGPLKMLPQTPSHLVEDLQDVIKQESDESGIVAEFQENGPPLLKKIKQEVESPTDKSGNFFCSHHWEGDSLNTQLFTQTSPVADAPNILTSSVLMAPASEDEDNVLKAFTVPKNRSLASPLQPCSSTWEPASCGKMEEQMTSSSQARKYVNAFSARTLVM
Sequence of Myc proto-oncogene protein (Homo sapiens) (P01106 whole entry, looked up): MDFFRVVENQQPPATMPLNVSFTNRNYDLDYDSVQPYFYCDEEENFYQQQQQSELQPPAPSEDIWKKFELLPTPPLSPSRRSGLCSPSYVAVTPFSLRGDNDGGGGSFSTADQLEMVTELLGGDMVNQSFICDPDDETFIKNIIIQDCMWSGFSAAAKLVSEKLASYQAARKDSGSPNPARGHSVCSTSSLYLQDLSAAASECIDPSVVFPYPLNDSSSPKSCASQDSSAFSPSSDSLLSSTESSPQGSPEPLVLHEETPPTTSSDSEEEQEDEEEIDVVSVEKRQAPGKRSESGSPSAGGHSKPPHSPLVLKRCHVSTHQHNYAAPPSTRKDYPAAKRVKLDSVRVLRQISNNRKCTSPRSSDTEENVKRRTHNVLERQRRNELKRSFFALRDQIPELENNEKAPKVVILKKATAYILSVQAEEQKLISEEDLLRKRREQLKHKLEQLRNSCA
Sequence of Nuclear receptor subfamily 4 group A member 2 (Homo sapiens) (P43354 whole entry, looked up, the tested form may be a part): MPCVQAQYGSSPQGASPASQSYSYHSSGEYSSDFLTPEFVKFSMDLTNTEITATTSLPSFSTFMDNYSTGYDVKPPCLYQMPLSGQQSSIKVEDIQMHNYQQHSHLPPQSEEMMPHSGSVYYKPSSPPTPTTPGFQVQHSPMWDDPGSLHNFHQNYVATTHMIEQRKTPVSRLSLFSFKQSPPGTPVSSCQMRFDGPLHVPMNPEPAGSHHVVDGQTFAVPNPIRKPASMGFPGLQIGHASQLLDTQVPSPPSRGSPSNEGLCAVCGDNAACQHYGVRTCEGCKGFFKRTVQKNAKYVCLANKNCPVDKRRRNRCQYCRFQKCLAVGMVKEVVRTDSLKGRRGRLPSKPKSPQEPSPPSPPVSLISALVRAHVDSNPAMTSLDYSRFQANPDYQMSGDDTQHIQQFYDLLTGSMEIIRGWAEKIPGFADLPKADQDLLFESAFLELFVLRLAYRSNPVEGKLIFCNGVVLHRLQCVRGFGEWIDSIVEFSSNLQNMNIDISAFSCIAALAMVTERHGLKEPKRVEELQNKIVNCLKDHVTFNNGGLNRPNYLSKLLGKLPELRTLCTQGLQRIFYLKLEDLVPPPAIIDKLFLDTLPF
Sequence of Cellular tumor antigen p53 (Homo sapiens) (P04637 whole entry, looked up): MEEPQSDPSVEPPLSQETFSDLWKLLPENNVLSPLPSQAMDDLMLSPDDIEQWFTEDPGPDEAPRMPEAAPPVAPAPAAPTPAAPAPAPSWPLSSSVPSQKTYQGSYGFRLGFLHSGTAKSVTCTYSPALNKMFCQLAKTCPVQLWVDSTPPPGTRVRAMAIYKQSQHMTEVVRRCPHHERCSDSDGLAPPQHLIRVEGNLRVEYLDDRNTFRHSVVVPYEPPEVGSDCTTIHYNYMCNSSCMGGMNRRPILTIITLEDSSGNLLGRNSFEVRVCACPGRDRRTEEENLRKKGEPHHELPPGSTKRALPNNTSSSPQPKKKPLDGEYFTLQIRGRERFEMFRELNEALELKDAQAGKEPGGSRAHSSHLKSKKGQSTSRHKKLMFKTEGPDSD

`Cc1ccc2oc(CN(Cc3ccccc3)C(=O)Nc3c(F)cc(F)cc3F)c(-c3ccc(Cl)cc3)c2c1`: the compound was classed as inactive in [1], in assay [2], in [3], in [4], in assay [5] and in assay [6]. In addition, the result in assay [7], in assay [8], in assay [9], in assay [10], in [11] and in assay [12] was inactive. Moreover, the compound was called inactive in assay [13], in [14], in assay [16] and in [17]. In addition, the AC50 in [15] is 10.8 µM (active).

As for `CCN(CC)C(=O)c1cc(S(=O)(=O)Cc2ccccc2)c(N2CCC(c3ccccc3)CC2)cc1N(CC)CCN(C)C`, the call in assay [1], in assay [2], in assay [3], in assay [6], in assay [7] and in [9] was inactive. The outcome in [10], in assay [12] and in assay [13] was inactive. Further, the AC50 in assay [11] is 3.7 µM (active); in [14] it was 32.2 µM (active); in [15], 5.11 µM (active); in [16], 12.9 µM (active); in assay [17], 18.7 µM (active).

With `NC(=O)c1nc(-c2cccc(-c3cc(F)ccc3OCC(F)(F)C(F)(F)F)c2)n[nH]1`, the compound was called inactive in [18], in assay [4], in assay [6], in assay [7], in assay [9] and in assay [10]. Moreover, in assay [13], the compound was called inactive. The AC50 in assay [5] was 50.1 µM (active); in [11], 8.83 µM (active); in assay [12] it was 27.4 µM (active); in [14], 29.7 µM (active); in assay [15] it was 26.6 µM (active); in assay [16], 35.7 µM (active). The AC50 in assay [17] was 37 µM (active).

Consider `CCCCCCCCN(C)CCCCCCCC`, for which the compound was classed as inactive in assay [2], in assay [3], in assay [4], in assay [5], in assay [6] and in assay [7]. Besides, the call in [8], in assay [9], in [10], in assay [11], in assay [12] and in [13] was inactive. The outcome in assay [14], in [15], in [16] and in [17] was inactive.

Consider `OCCO`, for which the outcome in assay [19], in [2], in [4], in assay [6], in [7] and in assay [8] was inactive. For the same compound, the compound was called inactive in assay [9], in assay [10], in [11], in assay [12], in assay [13] and in assay [14]. Besides, the outcome in assay [15], in assay [16] and in assay [17] was inactive.

Regarding `CCCCCCCCOc1ccc(C(=O)c2ccccc2)c(O)c1`, the compound was called inactive in assay [18], in assay [4], in [5], in [6], in assay [7] and in [9]. Further, the compound was classed as inactive in [10], in assay [11], in assay [12], in assay [13], in [15] and in [16]. Also, in assay [17], the result was inactive. Besides, the AC50 in assay [14] is 13.2 µM (active).

In the case of `CCO[Si](CCCNC(N)=O)(OCC)OCC`, the compound was classed as inactive in assay [18], in [3], in [4], in assay [5], in assay [6] and in assay [7]. The call in assay [9], in [11], in assay [12], in [13], in assay [14] and in assay [15] was inactive. In addition, the result in assay [16] and in assay [17] was inactive.

Source of the values: PubChem BioAssay (EPA / NIEHS).
